The text below walks through data of PubChem BioAssay AID1220 (Sanford-Burnham Center for Chemical Genomics, 2008).

Hit rate of the full screen: of about 190,000 compounds, about 1,300 (0.68%) were called active. The sample holds actives, similar compounds and a random draw of the others, so the mix is not that of the screen. A number with no mark means an inactive call. Cut-off read from the data, not from the text of the source: active = inhibition above about 50%; inactive = the rest.

Mannose-6-phosphate isomerase (Homo sapiens), sequence (P34949 whole entry, looked up): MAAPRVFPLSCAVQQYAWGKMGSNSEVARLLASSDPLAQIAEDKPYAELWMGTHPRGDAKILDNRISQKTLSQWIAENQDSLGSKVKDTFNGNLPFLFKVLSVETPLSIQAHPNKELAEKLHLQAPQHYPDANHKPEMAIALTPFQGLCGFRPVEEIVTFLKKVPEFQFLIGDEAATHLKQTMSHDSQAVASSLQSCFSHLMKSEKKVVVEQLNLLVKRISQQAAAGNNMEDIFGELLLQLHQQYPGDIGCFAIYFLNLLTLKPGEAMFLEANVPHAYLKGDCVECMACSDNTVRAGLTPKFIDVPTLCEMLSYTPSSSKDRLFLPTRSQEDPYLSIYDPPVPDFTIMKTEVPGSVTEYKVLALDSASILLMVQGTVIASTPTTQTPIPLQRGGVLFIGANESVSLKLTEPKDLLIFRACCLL

This assay concerns the target Mannose-6-phosphate isomerase (Homo sapiens) (UniProt P34949). Kind of assay: human PMI inhibitors, high substrate, primary screen, biochemical, fluorescence intensity, high mannose 6-phosphate (AID 1220). The note with it: recombinant PMI enzyme, coupled fluorescence intensity; at 20 µM; stronger effect = higher value.
On to `O=C(CN1CCCCC1)N1c2ccccc2Oc2ccccc21`, for which the inhibition was -7.7%.

`Oc1c(C2=NCCNC(C(F)(F)F)=C2)ccc2ccccc12`: the inhibition is 54.4% (active).

Consider `Cc1ccc(C(=O)N2CCOCC2)cc1S(=O)(=O)Nc1cccc(C)c1C`, for which the inhibition is -7%.

Take `Cc1cc2n(n1)SC(Nc1ccccc1)N2` (stereo unspecified): the inhibition is -0.8%.

Regarding `O=C(Nc1ccccc1NC(=O)C1CCCO1)c1ccco1` (stereo unspecified), the inhibition is 51.8% (active).

`COc1cc(OC)cc(C(=O)NCC2CCCO2)c1` (stereo unspecified): the inhibition is 12.6%.

On to `CC(C)N(C(=O)Cn1cc(SCC(N)=O)c2ccccc21)C(C)C`, for which the inhibition was -4.4%.

On to `O=C(/C=C/c1ccoc1)c1ccccc1O`, for which the inhibition was 17.9%.

With `NS(=O)(=O)c1ccc(NCc2c(F)cccc2Cl)cc1`, the inhibition was 4.6%.

On to `CCOc1ccccc1C1N(c2ccc(OC)cc2)C(=O)C2CCCN21` (stereo unspecified), for which the inhibition was 2.6%.

With `CN1CCN(CC(=O)Nc2ccccc2[N+](=O)[O-])CC1`, the inhibition is -2.9%.

With `O=C(O)C1=C[C@@H](c2csc3ccccc23)C[C@@H](OCCCCO)O1`, the inhibition is 1.5%.

As for `CCOC(=O)Nc1ccc2c(c1)N(C(=O)OC)c1ccccc1CC2`, the inhibition was -3.2%.

On to `CCN(CC)S(=O)(=O)c1cccc(C(=O)N/N=C/c2ccc(OC)c(O)c2)c1`, for which the inhibition was 6.1%.

`Cc1ccc2[nH]c(=O)c(-c3nc4cc(C)ccn4c3NCc3ccco3)cc2c1`: the inhibition is 53.7% (active).

On to `N#CC1=C(N)Oc2c(ccc3ccccc23)C1c1ccsc1` (stereo unspecified), for which the inhibition is 53.2% (active).

As for `Oc1ccc2ccccc2c1CN1CCN(c2ccccc2)CC1`, the inhibition was -35.5%.

With `CCOC(=O)C1=C(c2ccccc2)OC(N)=C(C#N)C1c1cccnc1` (stereo unspecified), the inhibition is 11.6%.

As to `COC(=O)c1ccc(C(=O)Nc2ccc(C(C)C)cc2N)cc1`, the inhibition is -2.9%.

As to `O=[N+]([O-])c1ccc(/C=N/N=C/c2ccc([N+](=O)[O-])o2)o1`, the inhibition was 24.5%.

For the compound `CC(=O)Nc1cccn(Cc2c(Cl)cccc2Cl)c1=O`, the inhibition is 8.5%.

Regarding `Cc1ccc(NCC(=O)N/N=C/c2cccc(Oc3ccccc3)c2)cc1`, the inhibition is 10.5%.

Turning to `Oc1oc(-c2cccc3ccccc23)nc1/C=N/c1nccs1`, the inhibition is 9.5%.

As to `COc1ccccc1-n1cnnc1SCC(=O)NCC1CCCO1` (stereo unspecified), the inhibition was -9.1%.

For the compound `CC(C)(C)NC(=O)C(c1ccc(OCC(N)=O)cc1)N(C(=O)c1cccnc1)C1CC1` (stereo unspecified), the inhibition was -7.4%.

Regarding `Cc1ccc(C2C(C#N)=C(N)N(c3cccnc3)C3=C2C(=O)CCC3)s1` (stereo unspecified), the inhibition is 56.7% (active).

In the case of `CCN1CCN(C(=S)Nc2ccc3nc4n(c(=O)c3c2)CCCCC4)CC1`, the inhibition is -3.2%.

`COc1ccc(C(=O)C2C(c3ccc(-c4ccccc4[N+](=O)[O-])o3)NC(=O)NC2(O)C(F)(F)F)cc1` (stereo unspecified): the inhibition is 43.4%.

Turning to `CC(=O)Nc1cccc(NC(=S)Nc2ccc(F)c(Cl)c2)c1`, the inhibition is 41.1%.

As to `COc1ccc(C2C(C(C)=O)=C(O)C(=O)N2CCCn2ccnc2)cc1` (stereo unspecified), the inhibition is -4%.

As to `CC(C)N(C(=O)CSc1nnc(CN2CCCCCC2=O)n1-c1ccccn1)C(C)C`, the inhibition was -4.7%.

Take `CCN1/C(=C/c2ccc3cc(C)ccc3[n+]2CC)Sc2ccccc21`: the inhibition is -14.4%.

For `Nn1cnnc1N/N=C/c1ccc(Cl)c([N+](=O)[O-])c1`, the inhibition is 60.2% (active).

Take `CCN(CC)c1ccc(N=Cc2ccc([N+](=O)[O-])o2)cc1`: the inhibition was 59.7% (active).

For `Cc1onc(-c2ccccc2Cl)c1C(=O)N1CCOC12CCCCC2`, the inhibition is -6.1%.

As to `CCCCN(C)C(=O)c1cc2cc3cc(OC)ccc3nc2o1`, the inhibition is 16.4%.

`COc1ccc(NCc2cc3cc(OC)ccc3[nH]c2=O)cc1`: the inhibition is 30.7%.

Consider `Cc1cccc(OCC(=O)Nc2ccc3nc(C)sc3c2)c1`, for which the inhibition was -10.9%.

On to `COC(=O)[C@@H](N)Cc1ccc(O)cc1`, for which the inhibition was 6.4%.

In the case of `COc1ccc(/C=N/NC(=O)c2nn(-c3ccc(Cl)cc3)c(=O)c3c(N)scc23)cc1`, the inhibition was 41.9%.

For `Cc1cc(C)n(CCCO)c(=O)c1C#N`, the inhibition is -3.9%.

`CSc1nc(Cl)cc(Nc2ccccc2N)n1`: the inhibition is -3%.

Take `COc1ccc(OC)c(-c2nc3cc4ccccc4cc3nc2-c2ccccc2)c1`: the inhibition was 10.1%.

With `COC(=O)/C=C1\N/C(=N\c2nc(C)cc(C)n2)N(c2ccc(C)cc2)C1=O`, the inhibition was -5.3%.

Turning to `CCCNC(=O)Nc1cc(OCC)c(N2CCOCC2)cc1OCC`, the inhibition is 58.7% (active).

Turning to `Cn1c2c(c(=O)n(C)c1=O)C1(C(=O)Nc3ccccc31)C(C#N)=C(N)O2` (stereo unspecified), the inhibition was 47.4%.

On to `O=C1c2ccccc2C(Nc2ccc3c(c2)OCO3)N1Cc1ccco1` (stereo unspecified), for which the inhibition was 57.7% (active).

Consider `COc1ccc([N+](=O)[O-])cc1COc1ccc2c(-c3ccccc3)cc(=O)oc2c1`, for which the inhibition is -4.2%.

As for `CN1c2cccc3cccc(c23)N(C)C1c1cccs1`, the inhibition was 58.6% (active).

With `Cc1ccc([N+](=O)[O-])cc1S(=O)(=O)NCCc1c(C)[nH]c2c(C)cccc12`, the inhibition is -3%.

As to `O=C(c1cc2nc(-c3ccc(Cl)cc3)cc(C(F)(F)F)n2n1)N1CCOCC1`, the inhibition was 9.1%.

For `O=C1c2cccc3c(O)ccc(c23)C(=O)N1Cc1ccccc1`, the inhibition is 7.6%.

For `Cn1nnnc1SCCNCc1ccc(Cl)cc1`, the inhibition is 3.8%.

For `CC(C)OCc1c(C(=O)OC/C(O)=C(\C#N)c2nc3ccccc3[nH]2)oc2ccccc12`, the inhibition is 28.4%.

With `CC(CCc1ccccc1)NC(=O)CN1CCc2ccccc2C1` (stereo unspecified), the inhibition is 3.9%.

Turning to `Cc1n[nH]c(=S)n1/N=C/c1ccc(-c2ccccc2[N+](=O)[O-])o1`, the inhibition is 21.2%.

Regarding `O=C(c1ccc(S(=O)(=O)c2ccccc2)cc1)N1CCc2ccccc2C1`, the inhibition is 60.2% (active).

`CC1CCc2c(C(=O)Oc3cccc(-n4cnnn4)c3)csc2C1` (stereo unspecified): the inhibition is 15.6%.

Turning to `Cc1nc2ccc(C(C(F)(F)F)(C(F)(F)F)C(F)(F)F)cc2[nH]1`, the inhibition was 14.4%.

Regarding `COc1ccc2nc(C(C)O)[nH]c2c1` (stereo unspecified), the inhibition is 13.3%.

In the case of `C=CCn1c(SCC(=O)c2ccc(Cl)cc2)nnc1-c1ccc2c(c1)OCO2`, the inhibition is -0.6%.

Take `CN(CCO)c1nc(N)c2c(N)nc3c(c2c1C#N)CC(=O)N3Cc1cccs1`: the inhibition was 33.7%.

On to `CCSc1nnc(NC(=O)CSc2nc(CC)nc3c2c(=O)n(C)c(=O)n3C)s1`, for which the inhibition is 6.7%.

Consider `Cc1ccc2cccc(OCC(=O)Nc3ccc4c(c3)OCO4)c2n1`, for which the inhibition was 15.2%.

For `CC(C)(C)C(=O)NC(Nc1cccc2cccnc12)C(Cl)(Cl)Cl` (stereo unspecified), the inhibition is 60.1% (active).

Regarding `COc1cc(SC)ccc1C(=O)Nc1ccc(Cl)cn1`, the inhibition is 2.4%.

Take `O=c1cnnc(Nc2cccc(F)c2)[nH]1`: the inhibition was -14.5%.

As for `CCc1ccccc1NC(=O)c1onc(C)c1Cl`, the inhibition is -3.2%.

Take `COc1ccccc1C(=O)N/N=C/c1cnc2ccccc2n1`: the inhibition was -4.4%.

Consider `COc1ccc(-c2cn(-c3cccc(C)c3)c(=O)[nH]2)cc1OC`, for which the inhibition is -94.8%.

Turning to `CC(C)CSc1n[nH]c(N)n1`, the inhibition was -6.6%.

On to `CC(=O)NC(=S)Nc1ccc([N+](=O)[O-])cc1C`, for which the inhibition was -6%.

On to `CCn1c(C)nc2cc(C(=O)N/N=C/c3cccc(OC)c3O)ccc21`, for which the inhibition was -8.6%.

As for `Nc1cc(OCC(F)(F)F)cc([N+](=O)[O-])c1`, the inhibition was -2.2%.

On to `COc1cc(C2Nc3ccc4ncccc4c3C3=C2C(=O)CCC3)ccc1O` (stereo unspecified), for which the inhibition is 46.7%.

As for `CCOC(=O)c1cc(CC)sc1/N=C/c1c(O)ccc2ccccc12`, the inhibition is 60.7% (active).

As for `C=C1c2ccccc2NC(=S)N1Cc1ccc2c(c1)OCO2`, the inhibition was -15.3%.

As to `CCCc1nc(N)c(C#N)c(-c2cccnc2)c1CC`, the inhibition is 9.6%.

For the compound `Cc1nc(N2CCN(S(=O)(=O)c3cccc4nonc34)CC2)c2c3c(sc2n1)CCCC3`, the inhibition was 14.8%.

Consider `CCOc1ccc2[nH]c(=S)[nH]c2c1`, for which the inhibition was 20.7%.

With `Nn1c(COc2ccc(Cl)cc2)n[nH]c1=S`, the inhibition was 10.2%.

Turning to `CN(C)Cc1c(O)ccc2c3c(c(=O)oc12)CCCCC3`, the inhibition was -2.7%.

For the compound `CCOc1cc(NC(=S)NCC2CCCO2)c(OCC)cc1NC(=O)C1CC1` (stereo unspecified), the inhibition is 5.5%.

For the compound `N=C1S/C(=C\c2ccccc2F)C(=O)N1c1ccc(F)cc1`, the inhibition was 3.1%.

For the compound `COc1ccc2c(c1)[nH]c1c(=O)n(Cc3ccco3)cnc12`, the inhibition is 20.7%.

For `COc1cc(C(=O)OCCNC(=O)c2ccncc2)cc(OC)c1OC`, the inhibition is -20%.

Turning to `Cc1cc2nc(CS(=O)(=O)c3ccccc3)cc(=O)n2[nH]1`, the inhibition is 0.1%.

As to `CC(C)(C)P(=O)(CO)c1ccccc1` (stereo unspecified), the inhibition was 1.7%.

Take `Cc1ccc(N2C(=O)/C(=C\c3ccco3)SC2=S)cc1`: the inhibition was 39.7%.

As to `COc1ccc(NC(=S)Nc2ccc(N(C)C(C)=O)cc2)cc1`, the inhibition was 17.5%.

For `Fc1ccccc1NC(=S)NCCc1ccccc1`, the inhibition is -7.1%.

In the case of `Cc1ccc(NC(=O)CSc2nc(N)c(-c3ccccc3)c(=O)[nH]2)cc1Cl`, the inhibition is -0.7%.

In the case of `CN1CCN(C(=O)C2=C[C@@H](c3ccccc3)C[C@@H](OCc3ccc(CO)cc3)O2)CC1`, the inhibition was 1.7%.

In the case of `CNC(=O)CN1C(=O)c2cccc3cccc1c23`, the inhibition was -3.7%.

In the case of `CN(C)c1ccc2c(O)cc(=O)n(C)c2c1`, the inhibition was 56.1% (active).

Take `CCN(CC)c1ccc(C=Nc2ccc(C#N)cc2)c(O)c1`: the inhibition is 40.4%.

`COc1cc(CNc2ccc(O)cc2)cc(Br)c1OCc1ccccc1F`: the inhibition was 57.4% (active).

As for `CC1N(C)c2cccc3cccc(c23)N1C`, the inhibition is 62.9% (active).

As to `CCC(C)NC(=O)CO/N=C/c1ccc(C(=O)OC)cc1` (stereo unspecified), the inhibition was 23.9%.

Take `COC(=O)c1ccccc1OCCOCCOc1cccc2ccc(C)nc12`: the inhibition is 45%.

As for `CCN(CC)c1ccc(C=Nc2cc(C)cc(C)c2)c(O)c1`, the inhibition is 52.8% (active).

A word on the inhibition: it is the drop in the measured response relative to a control, in per cent.
